Compound activity deposited in PubChem BioAssay by National Center for Advancing Translational Sciences (NCATS).
FMDV antiviral: foot and mouth disease virus antiviral activity. FMDV antiviral cell-based qHTS. Potency, µM (titrated, usually from 57.9 µM), actives largely listed as inhibitors. 1.2% of 410,000 active; calls by dose curve; tested in HEK293T cells; note: read-out not given here; nearly all actives have a fitted effect of over 45% in size
Marburg entry inh: inhibitors of Marburg virus binding or cell entry; Marburg virus pseudotyped entry inhibition, cell reporter; Potency, µM (series often up to 37.8 µM), most hits filed as inhibitors; 1.8% of 300,000 active; calls by dose curve; tested in HEK293 cells
LASV entry inh: Lassa virus entry inhibition; AID 540256; Lassa virus pseudotype entry inhibition, cell reporter; 1.2% of 300,000 active; Potency, µM (doses to about 37.9 µM), hits mostly inhibitors; calls by dose curve; tested in HEK293 cells; note: nearly all actives have a fitted effect of over 50% in size
HCMV antiviral: inhibitors of human cytomegalovirus; 4.5% of 410,000 active; activity change, negative = inhibition, % at 57.5 µM; AID 1259415; HFF cells, HCMV-luciferase reporter, 72 h; hits give low values; in the data active = activity change below about -60%; inconclusive = no clear call, values can overlap the other calls; inactive = above about -39%
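Luciferase read-out from HCMV-luciferase-infected HFFs (MOI 1 PFU/cell) 72 h post infection at 37C; compounds added after 16 h cell attachment; activity normalized between buffer-only basal and Salinomycin (10uM) inhibitor controls.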
HCV inhibitor: inhibitors of hepatitis C virus infection | 3.4% of 340,000 active | Potency, µM (titrated, usually from 41.8 µM), usual class: inhibitors | AID 651820 | Huh7.5.1 HCVcc-Cre infection, luciferase reporter, 44 h; active = well fitted inhibition curve with a large enough effect; inconclusive = small, poorly fitted or top-dose-only effect, or another doubt; inactive = no such curve, though single readings can be large or run the other way
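Whole-lifecycle infectious HCVcc-Cre system; cells 1,000/well, compound then virus (~0.5 moi) added 4 h after plating, 44 h culture. Luciferase read 15 sec following 15 min substrate incubation, room temp.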
SARS PLpro yeast: inhibitors of SARS-CoV papain-like protease in yeast; S. cerevisiae expressing SARS-CoV PLpro, growth rescue; Potency, µM (doses to about 32.9 µM), most hits filed as activators; 0.19% of 330,000 active; AID 485353; calls by dose curve; note: nearly all actives have a fitted effect of over 55% in size
A number is an active result; i = inactive; ? = inconclusive; nt = no result given; + = active, no number. Rows were chosen to be rich in hits. Some 8% of all compounds tested hit in one or more screens of this group.

SMILES	FMDV antiviral	Marburg entry inh	LASV entry inh	HCMV antiviral	HCV inhibitor	SARS PLpro yeast
CCCCn1c(=N)n(CC(O)COc2ccc(C)cc2)c2ccccc21 (stereo not drawn)	?	?	?	i	11µM	i
NC(=O)Cn1c(=O)n(-c2ccc(F)c(Cl)c2)c(=O)c2sc3ccccc3c21	i	i	i	i	nt	nt
CCCCCC(C)NC(=S)NC(=O)c1cc(S(=O)(=O)N2CCOCC2)ccc1C (stereo not drawn)	?	?	?	-62.5	?	i
COc1ccc(C(=O)N2CC(=O)Nc3ccc(C)cc3C2c2ccccc2)cc1OC (stereo not drawn)	i	?	i	i	nt	nt
COc1cccc(NC(=O)COC(=O)c2c3c(nc4ccccc24)CCC(C)C3)c1 (stereo not drawn)	31.6µM	7.3µM	18.3µM	i	2µM	i
Cc1nn(-c2ccccc2)c(C)c1/C=N/NC(=O)c1cccs1	i	11µM	3.2µM	i	?	i
CCc1nn2cc(-c3ccccc3)nc2s1	i	18.3µM	8.2µM	i	i	i
O=[N+]([O-])c1cccc(CSc2ncnc3ccccc23)c1	i	i	i	-81	i	i
C1=NCCc2c1[nH]c1ccccc21	i	?	5.01µM	-94.9	i	nt
CN1OC(C)(CC(=O)NCc2ccccc2)N=C1c1ccccc1Cl (stereo not drawn)	nt	nt	nt	i	nt	nt
COc1ccccc1C(=O)NC1(C(F)(F)F)C(=O)Nc2c1c(=O)[nH]c(=O)n2-c1ccccc1 (stereo not drawn)	i	i	i	i	nt	nt
c1ccc2c(c1)CSc1ccccc1C2C1=NCCN1 (stereo not drawn)	i	?	i	i	i	i
Oc1ccccc1CNn1cnnc1	i	i	i	-100.4	i	i
CCCc1nc2oc3c(NCCCN(C)C)ncnc3c2c2c1CCCC2	i	?	?	-98	i	i
Cc1nn(C(C)C(=O)NC2CCCCC2)c(=O)c2c1sc1ccccc12 (stereo not drawn)	i	?	?	i	nt	nt
CCCCNC(=S)N/N=C/c1ccccc1F	i	?	i	i	?	12.6µM
CCN1CCC(NC(=O)Nc2cc(Cl)ccc2OC)CC1	i	7.1µM	i	i	i	i
O=C(COc1ccccc1)Nc1nc(-c2cccnc2)cs1	i	nt	nt	i	i	i
N#CC[n+]1cc(-c2ccc(Cl)cc2)n2c1CCC2	i	i	i	i	i	i
N.N.N.N.N.N.N.N.N.N.N.N.N.N.O.O.[Ru+4].[Ru+5].[Ru+5]	nt	?	i	nt	nt	nt
COc1cc2c(C#N)c(N3CCN(c4ccccc4OC)CC3)nc(N)c2c(N)n1	39.8µM	?	11.2µM	i	?	i
Cc1c(Cl)cccc1-n1nc(C)c2c(C)cc(=O)n(CC(=O)N3CCCc4ccccc43)c21	i	nt	?	i	nt	nt
N#Cc1c2ccc([N+](=O)[O-])cc2[n+]([O-])n1-c1ccccc1	nt	nt	nt	+	1.58µM	i
O=C(O)c1ccccc1-c1ccc([N+](=O)[O-])cc1Cl	i	nt	nt	i	nt	nt
COc1ccc(COC(=O)NN=C2C[C@@H](O)[C@@H](O)[C@@H]3[C@H]4C(=O)N(c5ccc(F)cc5F)C(=O)[C@@H]4CC[C@H]23)cc1	nt	?	2.8µM	nt	nt	nt
SMILES	FMDV antiviral	Marburg entry inh	LASV entry inh	HCMV antiviral	HCV inhibitor	SARS PLpro yeast
CC1=C(c2ccc(C)cc2)S(=O)(=O)NC1=NCCCN1CCN(c2ccccc2F)CC1	i	i	i	?	nt	nt
CN1C(=O)COC2CCC(C(=O)C3=C(C(=O)O)CCCC3)CC21 (stereo not drawn)	nt	i	nt	nt	nt	nt
C/C=C/c1ccc(OCC(=O)Nc2cc(OC)c(OC)c(OC)c2)c(OC)c1	?	?	10µM	i	?	i
Cc1cccc2cc(C#N)c(SCC#N)nc12	i	nt	nt	-66.7	i	i
Cn1c(=O)n(Cc2ccccc2)c(=O)c2c1nc1n2CCN1c1ccccc1	i	nt	i	?	nt	nt
CCCCOc1ccc(/C=C/C(=O)Nc2ccc([N+](=O)[O-])cc2C)cc1	i	i	i	i	?	i
C#CCOCCOCCOCCNc1nc(N2CCN(C(=O)CCCCCCCCCCNC(=O)[C@H](CCCCN)n3cc(C)nn3)CC2)nc(N2CCN(C(=O)CCCCCCCCCCNC(=O)[C@@H]([C@H](C)O)n3cc(C)nn3)CC2)n1	i	nt	nt	nt	2.8µM	i
CCOC(=O)CSc1nnc(NC(=O)c2cc([N+](=O)[O-])cc([N+](=O)[O-])c2)s1	35µM	i	i	i	i	i
CCCCCCCCCn1c2c(c(=N)c3c1CCC3)CCCC2	10µM	?	4.1µM	nt	3.2µM	i
COc1ccc(C(=O)Nc2cccc(-c3cn4ccsc4n3)c2)c(OC)c1	i	nt	?	i	nt	nt
Cc1ccc(N2C(=O)N3[C@H](c4ccc(Br)cc4)[C@@H]4C(=O)N(C(C)(C)C)C(=O)[C@@H]4[C@]3(C)C2=O)cc1	i	nt	nt	-85	?	i
